# According to PubChem BioAssay (NCATS):
# Where “and” joins values, the source holds several entries; their conditions need not be identical. Identical values can stand only once. Records with an inconclusive call do not appear. Some compounds were tested as several samples or in several runs, with calls that do not always agree. Values without a mark were called inactive. Calls of active or inactive are those of the source. Calls follow the shape of the dose curve; as a rule, active = well fitted inhibition curve with a large enough effect; inconclusive = small, poorly fitted or top-dose-only effect; inactive = flat fitted curve, though single readings scatter.
# Legend:
# [1] = system: CRL-7250; experiment: Cytotoxic Profiling of Annotated Libraries Using Quantitative High-Throughput Screening (AID 1296008); conditions: Five cell lines viability, CellTiter-Glo ATP luminescence, 48-72 h; max response: active compounds read low; also: nearly all actives have a fitted effect of over 60% in size
# Summary of the method: (§1)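 Cells exposed to compounds for 48 or 72 hr at 37 degrees Celsius. Viability read as ATP-coupled luminescence with CellTiter-Glo after 10 min at room temperature.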
# [2] = system: HEK293; experiment: as above; conditions: Five cell lines viability, CellTiter-Glo ATP luminescence, 48-72 h; max response: active compounds read low
# Summary of the method: as §1
# % is scaled to controls: 0 for no effect and ±100 for the full control effect; potency is read from the fitted curve at half-maximal effect.
structure (smiles),measurement,setting,value
CC[C@H]1C=CC=CC[C@@H](C)[C@H](O)[C@@](C)(O)C(=O)[C@@H](C)[C@H](O)[C@@H](C)C(=O)[C@@H](C)[C@H](O)[C@@H](C)C=CC(=O)O[C@@H]2[C@@H](C)[C@H](CC1)O[C@]1(CC[C@H](C)[C@H](C[C@@H](C)O)O1)[C@H]2C,Potency,[1],18.7 µM (active)
same,Potency,[2],0.332 µM (active)
S=C(NC1CCCCC1)N1CCC(c2cnc[nH]2)CC1,max response,[1],-0.728%
same,max response,[2],-0.423%
Nc1c(Cl)c(Cl)c(Cl)c(Cl)c1Cl,max response,[1],-6.12%
same,max response,[2],-6.61%
CC(C)NCC(O)c1ccc([N+](=O)[O-])cc1 (configuration not stated),max response,[1],-2.22%
same,max response,[2],-8.6%
O=C(NCC1CCOCC1)c1cnc(Nc2ccc(Cl)cc2Cl)nc1C(F)(F)F,max response,[1],4.29% and -22.6%
same,Potency,[2],8.2 µM (active)
same,max response,[2],-4.23%
COC1=C[C@@H]2[C@@H]3Cc4ccc(OC)c(O)c4[C@]2(CCN3C)CC1=O,outcome,[1],inactive
same,max response,[2],1.05% and -3.7%
C[C@@H]1CC[C@@]2(OC1)O[C@H]1C[C@H]3[C@@H]4CC=C5C[C@@H](O[C@@H]6O[C@H](CO)[C@@H](O[C@@H]7O[C@@H](C)[C@H](O)[C@@H](O)[C@@H]7O)[C@H](O)[C@@H]6O[C@@H]6O[C@@H](C)[C@H](O)[C@@H](O)[C@@H]6O)CC[C@]5(C)[C@@H]4CC[C@]3(C)[C@@H]1[C@H]2C,Potency,[1],9.35 µM (active)
same,Potency,[2],3.72 µM (active)
CC1=NN=C(c2ccc(N)cc2)c2cc3c(cc2C1)OCO3,outcome,[1],inactive
same,max response,[2],3.46%
